Screens as filed in PubChem BioAssay.
CHX counter: counter-screen for Shiga toxin inhibitors: cycloheximide protein synthesis inhibition. AID 2314. cell reporter, cycloheximide protein synthesis inhibition counterscreen. max response, %. hit rate 12% among 300,000; in the data active means max response mostly above about 13%, no sharp cut-off; inactive means mostly below about 14%; further: read at 38.3 µM for the half of the compounds with a filed dose; 0% is about no effect
TbPYK inhibitor: inhibitors of Trypanosoma brucei pyruvate kinase. Q57TT1. TbPYK enzyme, Kinase-Glo Plus ATP luminescence, 45 min. Potency, µM (highest dose often 76.8 µM), for the others: at the highest dose activity, negative = inhibition, most hits filed as inhibitors. hit rate 0.12% among 410,000. AID 624173; further: potency means the concentration at half of the fitted maximal effect; on the % scale 0 is the no-effect control and ±100 the full control effect; nearly all actives have a fitted effect of over 50% in size
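Readout: single end-point luminescence (Kinase-Glo Plus, 10 min). Reaction conditions were TbPYK/substrate plus 130 uM ADP, 45 min at RT, pH 7.2 TEA buffer. No-enzyme wells served as controls, and data were normalized before concentration-response fitting.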
FBPA Giardia inh: Giardia lamblia aldolase inhibition; A8B2U2; purified Giardia FBPA; hit rate 0.71% among 290,000; Potency, µM (titrated, usually from 59.6 µM), inactives show top-dose activity, negative = inhibition, actives largely listed as inhibitors; further: potency means the concentration at half of the fitted maximal effect; on the % scale 0 is the no-effect control and ±100 the full control effect; nearly all actives have a fitted effect of over 55% in size
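40 nM FBPA preincubated 10 min at RT with compound (up to 57.5 uM final), then substrate plus GAPDH/TPI/NAD/arsenate coupling and diaphorase/resazurin added. Fluorescence read after 20 min at RT, 525/598 nm.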
Sm TGR inh: inhibitors of Schistosoma mansoni thioredoxin glutathione reductase; Q962Y6; purified TGR, DTNB reduction, TNB absorbance 405 nm; Potency, µM (top dose mostly 114 µM), for the others: at the top dose activity change, negative = inhibition, usual class: inhibitors; hit rate 3% among 360,000; AID 485364; further: potency means the concentration at half of the fitted maximal effect; on the % scale 0 is the no-effect control and ±100 the full control effect; nearly all actives have a fitted effect of over 60% in size
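First, TGR (20 nM dispensed) and NADPH were mixed with compound. Second, a 15 min room-temperature incubation followed. Third, further NADPH and then DTNB were added to start the reaction. Finally, TNB absorbance was monitored kinetically.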
LmPK inhibitor: blocks Leishmania mexicana pyruvate kinase activity | hit rate 0.37% among 290,000 | Potency, µM (doses to about 57.5 µM), for inactives: at the highest dose activity change, negative = inhibition, usual class: inhibitors | AID 1721 | purified LmPK, Kinase-Glo ATP luminescence, 1 h | Q27686; further: potency means the concentration at half of the fitted maximal effect; on the % scale 0 is the no-effect control and ±100 the full control effect
Target sequence (Q27686 whole entry, looked up): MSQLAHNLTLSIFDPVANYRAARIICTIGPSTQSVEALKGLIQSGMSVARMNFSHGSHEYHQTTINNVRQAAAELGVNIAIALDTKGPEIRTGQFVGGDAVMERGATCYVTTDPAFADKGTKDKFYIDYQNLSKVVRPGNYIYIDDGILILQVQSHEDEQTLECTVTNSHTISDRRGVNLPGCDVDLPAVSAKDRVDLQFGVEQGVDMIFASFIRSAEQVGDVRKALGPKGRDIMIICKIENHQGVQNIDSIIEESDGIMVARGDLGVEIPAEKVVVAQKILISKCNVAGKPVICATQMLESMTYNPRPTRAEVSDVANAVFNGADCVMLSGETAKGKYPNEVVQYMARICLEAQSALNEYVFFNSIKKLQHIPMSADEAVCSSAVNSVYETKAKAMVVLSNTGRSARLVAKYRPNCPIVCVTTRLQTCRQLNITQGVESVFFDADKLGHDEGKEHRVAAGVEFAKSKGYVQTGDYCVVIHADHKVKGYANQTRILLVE
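Purified LmPK (0.1 nM) with 0.5 mM PEP and 0.1 mM ADP in imidazole buffer pH 7.2 with MgCl2/KCl, 1 h at room temperature. ATP formed was read by luciferase luminescence and normalized to no-enzyme and uninhibited controls.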
Shiga toxin inh: blocks Shiga toxin action in Vero cells; inhibition, % at 38.7 µM; Vero cells, Shiga toxin protein synthesis inhibition reporter; AID 2315; hit rate 9.2% among 290,000; in the data active means inhibition mostly above about 28%, no sharp cut-off; inactive means mostly below about 43%; further: 0% is about no effect
* = called active by the depositor; u = inconclusive; x = no result given; + = active, no number; [ ] = dose if it differs, or a comment. Only a selection was taken, and hits are over-represented in it overall. Unless noted, the call rests on the fitted dose curve; in most records, active means well fitted curve in the direction sought with a large enough effect; inconclusive means small, poorly fitted or top-dose-only effect, or another doubt; inactive means no such curve, though single readings can be large; an effect the other way counts as inactive or inconclusive.

SMILES | CHX counter | TbPYK inhibitor | FBPA Giardia inh | Sm TGR inh | LmPK inhibitor | Shiga toxin inh
Oc1ccc(/C=N/Nc2ncnc3nc[nH]c23)cc1 | 35* | -26% | -6% | 12% | -29% | 60
CCOc1ccc(-n2nc3cc(C)c(N)cc3n2)cc1 | 32* | 0% | -28% | 2% | -1% | 48*
CC(=O)N1CCN(c2ccccc2NC(=O)c2ccc(Br)o2)CC1 | 2 | -1% | x | -2% | -8% | -14
COc1ccc(CCNC(=O)c2ccc(N(C)S(=O)(=O)c3ccc(C)cc3)cc2)cc1 | -3 | 2% | -7% | 15% | 2% | -3
O=S(=O)(N/N=C/c1ccc2c(c1)OCCO2)c1ccccc1 | 20* | 9% | -7% | -5% | 0% | 60
Cc1ccc(S(=O)(=O)CC#CCOC(=O)c2ccc([N+](=O)[O-])cc2)cc1 | -2 | x | 1% | 0.63µM* | 4% | -6
CCOC(=O)C(=Cc1ccc(N(C)C)cc1)C(=O)c1ccccc1 | x | -2% | x | x | x | x
NC(=O)c1nc[nH]c1C(=O)Nc1cccc(C(F)(F)F)c1 | x | -2% | x | 0% | x | x
CC(=O)c1ccc(NC(=O)Nc2ccccc2)cc1 | 38* | -2% | 3% | 9% | -9% | 79*
Cc1cc(C)cc(NC(=S)Nc2ccccn2)c1 | 21 | -10% | -9% | u | -1% | +
COC(=O)c1c(C)oc(C)c1S(=O)(=O)NC(C)(C)C | 1 | -5% | 5% | 25µM* | 0% | -6
Cc1occc1-c1nnc(SCC(=O)c2ccc(F)cc2)n1Cc1ccco1 | 12* | -18% | -2% | 22µM* | 1% | 14
CCCCOC(=O)c1ccc(S(N)(=O)=O)o1 | 11* | -5% | 0% | -1% | -3% | -14
CC1CCCC(NC(=S)NC(=O)c2ccco2)C1C (configuration not stated) | x | 1% | x | x | x | x
COC(=O)c1ccccc1NC(=O)c1ccc(COc2ccccc2)o1 | -2 | -7% | 4% | 0% | 5% | 4
Cc1cccc(NC(=O)CCC(=O)c2cccs2)n1 | x | 2% | x | u | x | x
COc1ccccc1-c1nnc(SC(C)C(=O)Nc2ccc(C(N)=O)cc2)o1 (configuration not stated) | x | -13% | x | 0% | x | x
O=Cc1ccco1 | x | -6% | x | x | x | x
COc1ccc(Nc2nc(N)nc(CSc3nc4cc(OC)ccc4s3)n2)cc1 | x | 2% | x | 2% | x | x
COc1ccc(C(O)c2nc(/C=C/c3ccc(C(F)(F)F)cc3)cs2)cc1 (configuration not stated) | x | 5% | x | x | x | x
COc1cccc(-c2onc3ccc(C(C)=O)cc23)c1 | 15* | 1% | -3% | u | 8% | 31
Cc1ccc(-n2c(CNc3ccc(C)c(Cl)c3)n[nH]c2=S)cc1 | -5 | 4.5µM* | 3% | 0% | u | 9
O=C(c1ccccn1)N1CCCC(N2CCN(Cc3ccc4c(c3)OCO4)CC2)C1 (configuration not stated) | 11 | -4% | x | 0% | -10% | -28
COc1cc(C2/C(=C(\O)c3ccc4c(c3)OCCO4)C(=O)C(=O)N2Cc2ccco2)cc(OC)c1OC (configuration not stated) | 1 | 5% | x | u | 1% | -12
COC(=O)c1sc(S(=O)(=O)N2CCCCC2)c(C(=O)OC)c1C | -2 | -15% | -1% | -23% | 5% | -9
SMILES | CHX counter | TbPYK inhibitor | FBPA Giardia inh | Sm TGR inh | LmPK inhibitor | Shiga toxin inh
Cc1cccc(OCC(=O)O/N=C(\N)c2ccncc2)c1 | 20* | -1% | 6% | -7% | 1% | 59*
O=C(O)/C=C/S(=O)(=O)c1ccc2ccccc2c1 | 1 | -2% | 7% | 0.89µM* | 0% | 44
C/C=C(\C)C(=O)OC1CC(C)(C)C[C@H]2C3=CC[C@@H]4[C@@]5(C)CCC(O[C@@H]6O[C@@H](C(=O)O)[C@@H](O)C(O[C@@H]7OC[C@H](O)[C@@H](O)[C@@H]7O[C@@H]7OC(CO)C(O)[C@@H](O)[C@@H]7O)C6O[C@@H]6OC(CO)C(O)C(O)C6O)[C@@](C)(CO)[C@@H]5CC[C@]4(C)[C@]3(C)CC(O)[C@@]12CO (some centres not stated) | x | -11% | x | x | x | x
CC(C)(C)OC(=O)NC1CCN(S(=O)(=O)c2ccc3c(c2)OCCO3)CC1 | -3 | -1% | 10% | -22% | 7% | -4
O=C(Cc1cccc(NC(=O)C2CCCN(C(=O)C3CCCC3)C2)c1)Nc1cccc(C(=O)N2CCCCC2)c1 (configuration not stated) | x | 3% | x | x | x | x
Clc1ccc(N=C2SCCS2)cc1 | 46* | 0% | 9% | 9% | 3% | 76*
Clc1ccc(-n2nnc(-c3ncc[nH]3)n2)cc1Cl | x | -1% | x | x | x | x
O=C(/C=C/c1ccccc1F)N1CCN(c2ccccn2)CC1 | 17* | -1% | x | -13% | -8% | 24
COc1cc([N+](=O)[O-])ccc1NC(=O)NCc1ccccn1 | 12* | 1% | 10% | -2% | 1% | 4
NC(=O)C1CCN(c2nc(-c3ccc(Br)cc3)cs2)CC1 | 20* | 4% | 4% | 5% | 1% | 28
COCCOC1CCN(C(=O)c2cc(COc3ccc(-n4cncn4)cc3)on2)CC1 | 0 | 5% | x | u | -12% | -31
O=c1c2ccccc2ncn1-c1ccc2c(c1)OCCO2 | 32* | -10% | -1% | 7% | -5% | 65*
COCCNc1nnc(SCC(=O)NC2CCCCC2)s1 | x | 1% | x | -4% | x | x
O=C1NC(=S)N/C1=C/c1cccnc1 | -6 | -6% | 0% | -7% | 2% | -5
COc1cc(/C=C/C(=O)N2C(=O)c3cccc(N)c3C2=O)cc(OC)c1OC | -3 | 5% | 9% | -9% | 1% | 11
CCC(=O)Nc1cccc(-c2nnc(SCC(=O)c3ccccc3)n2C)c1 | 36* | u | -10% | 22% | u | 81*
Cc1cccc(NC(=O)c2ccc(NCC3CCCO3)c([N+](=O)[O-])c2)n1 (configuration not stated) | 19* | -4% | -12% | 9% | 0% | 68*
O=C(CCN1C(=O)S/C(=C\C=C\c2ccccc2)C1=O)Nc1ccc(O)cc1 | 32* | 0% | -13% | -5% | 7% | 52*
CC1CC(=O)C(C(C2=C(O)CC(C)CC2=O)c2ccccc2)=C(O)C1 (configuration not stated) | x | -15% | x | x | x | x
Cc1ccc(-n2c(Cc3ccccc3)n[nH]c2=S)cc1 | -1 | u | 6% | 4% | 7.9µM* | -12
Fc1ccc(OCc2nc(-c3cccs3)no2)cc1 | 41* | 0% | 0% | x | -4% | 110*
CCOC(=O)C/C(C)=N/NC(=O)Nc1ccccc1 | 40* | -15% | 5% | 21% | -3% | +
O=C(CSc1nnc(C2CCCCC2)o1)Nc1ccccc1Cl | 15 | -9% | -9% | -1% | 1% | 71*
